Assay outcomes: PubChem, Broad Institute
Most compounds without a hit are left out; they make up all but 1.8% or so of the library.
AF4-AF9 inh – inhibitors of AF4 peptide binding to AF9, primary screen, biochemical, AlphaScreen, biotin-AF4 peptide, FLAG-AF9, single point. hit rate 0.47% among 350,000. Protein AF-9 (Homo sapiens), P42568. inhibition, % at 10 µM. AID 651704, 2012;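 active = every replicate reaching a set inhibition limit, whatever the replicate mean, cut at about 25% in these data; inconclusive = mean inhibition reaches that limit but some replicates miss it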;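 note: 0% = plate neutral control median and 100% = total signal loss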
PDI turbidity – inhibitors of human PDI, primary screen, biochemical, turbidity, single point, plate reader | PDI insulin aggregation turbidity, A650, 90 min | inhibition, % at 10 µM | hit rate 0.052% among 350,000;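 active = mean inhibition across replicates of 30% or more, whatever share of single replicates reach that level; inconclusive = mean inhibition below 30% while every single replicate reaches 30%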
DENV2 CPE – inhibitors of DENV2 cytopathic effect, primary screen, cell-based, plate reader, single concentration. DENV2-infected cells, cytopathic effect rescue. CPE inhibition, % at 9.99 µM. hit rate 1.7% among 350,000; in the data active = CPE inhibition above about 20%, passing the limit was not always enough; inconclusive = no clear call, values can overlap the other calls; tested in BHK-21 cells;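 note: 0% = median of neutral control wells and 100% = median of positive control wells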
ERp5 block – inhibitors of ERp5-driven insulin aggregation, primary screen, biochemical, turbidity, absorbance 650 nm, single point | AID 651711, 2012 | 90 min | Protein disulfide-isomerase A6 (Homo sapiens), Q15084 | hit rate 0.05% among 350,000 | inhibition, % at 9.99 µM;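 active = mean replicate inhibition above about 25%, with every replicate also reaching it, limit read from the data, passing the limit was not always enough; inconclusive = only one of those two criteria met; inactive = neither criterion met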
ERAP1 inh – human ERAP1 aminopeptidase inhibitors, primary screen, biochemical, single point, plate reader; Endoplasmic reticulum aminopeptidase 1 (Homo sapiens), Q9NZ08; recombinant ERAP1, Leu-AMC fluorescence, 60 min; inhibition, % at 10.7 µM; hit rate 0.15% among 340,000; AID 652197, 2013;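 active = mean replicate inhibition of at least 30%, or all replicates individually reaching that 30% level; inactive = mean below 30% and not every replicate reaching it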;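 note: 0% = neutral control wells and 100% = L-leucinethiol positive control wells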
Numbers without * were called inactive; ? = inconclusive; · = not tested or not shown.

SMILES	AF4-AF9 inh	PDI turbidity	DENV2 CPE	ERp5 block	ERAP1 inh
CN(C)C(=O)c1ccc(-c2ccccc2[C@@H]2[C@H](C#N)N(C(=O)C3CC3)[C@H]2CO)cc1	-10.7	·	-4.6	0.3	-5.2
COc1ccc2c3c(n(C)c2c1)[C@@H](CO)N(C(=O)Cc1ccccc1)CC31CN(C)C1	7.2	·	-0.1	-0.3	-0.9
COc1ccccc1-c1ccccc1[C@@H]1[C@@H](C#N)N(C(=O)C2CCC2)[C@@H]1CO	6.1	·	43.8*	7.8	0.0
C[C@@H]1CN([C@@H](C)CO)C(=O)c2cccc(NC(=O)c3ccncc3)c2O[C@H]1CN(C)Cc1ccc(Oc2ccccc2)cc1	3.2	·	-0.5	-2.1	2.5
COc1ccc(CN2C[C@H](C)[C@@H](OC)CN(C)C(=O)c3cc(NC(C)=O)ccc3OC[C@@H]2C)cc1	-1.3	·	1.4	4.5	0.8
O=C(c1ccc[nH]1)N1O[C@@H]2C=C[C@H]1C2	-1.6	-13.4	61.6*	0.4	·
Cc1ccccc1NC(=O)c1ccc(S(=O)(=O)N(C)C)cc1	4.8	0.2	50.9*	1.2	·
CC[C@]12c3[nH]c4ccc(Cl)cc4c3CCN1C(=O)[C@@H](CC(=O)NCCC1=CCCCC1)C[C@@H]2C(=O)N1CCN(C(=O)C2CC2)CC1	-8.6	7.1	16.3	1.5	-1.8
COc1cccc(NC(=O)COc2cccc3c2CCNC3=O)c1	-21.6	-13.9	27.6*	5.4	2.4
CC(Oc1ccc2ccc(=O)oc2c1)C(=O)NC(Cc1c[nH]c2ccc(O)cc12)C(=O)O (stereo unspecified)	-1.8	·	102.3*	2.4	2.2
CCOc1ccc2c(c1)[N+](C)(C)C(C)(C)C=C2C	-0.9	-0.2	0.2	-3.2	41.0*
CC[C@]12c3[nH]c4cc(CCC(=O)N(C)C)ccc4c3CCN1C(=O)[C@@H](CC(=O)NCc1ccco1)C[C@@H]2C(=O)N1CCN(C(=O)C2CC2)CC1	2.8	-2.8	25.1*	11.1	-3.9
COc1ccc2c(c1)C(C)=CC(C)(C)N2S(=O)(=O)c1ccc(C)cc1	4.1	3.9	-8.8	3.9	0.0
O=C(c1cccnc1)N1C[C@H]2[C@@H](c3ccccc31)[C@H](CO)N2Cc1ccc2c(c1)OCO2	0.4	·	-2.1	0.6	3.7
CCCCCC1NC(=O)NC1CCCCCC(=O)O (stereo unspecified)	·	5.0	·	·	·
CC(C)C[C@@H](CN1C(=O)C(=O)NC[C@@H]1CC(C)C)NC(=O)Cc1ccccc1	-4.4	-2.1	43.4*	5.1	-4.0
CCCC#Cc1cnc2c(c1)C(=O)N([C@@H](C)CO)C[C@H](C)[C@@H](CN(C)C(=O)C1CCOCC1)O2	-4.5	·	-2.5	10.3	1.0
O=C(C[C@@H]1C[C@@H]2c3cc(NC(=O)C4CCOCC4)ccc3O[C@@H]2[C@@H](CO)O1)NCc1cccc(F)c1	-3.2	·	-2.6	-3.1	3.4
COCC(=O)Nc1ccc2c(c1)C(=O)N(C)C[C@H](OC)[C@H](C)CN(Cc1cc(F)ccc1F)[C@@H](C)CO2	6.6	·	-6.2	-4.1	0.0
CCCC(=O)N1CCC2(CC1)CN(S(=O)(=O)c1ccc(C)cc1)[C@@H](CO)c1[nH]c3cc(OC)ccc3c12	-0.3	·	-0.8	·	·
C[C@H](CO)N1C[C@H](C)[C@H](CN(C)Cc2ccc(C(=O)Nc3ccccc3N)cc2)Oc2c(NC(=O)C3CCCCC3)cccc2C1=O	-9.4	·	?	-3.0	2.6
C[C@H](CO)N1C[C@H](C)[C@H](CN(C)C(=O)c2ccc3c(c2)OCO3)Oc2ncc(C#CCN(C)C)cc2C1=O	-5.5	·	24.9*	3.1	0.0
CN(C)CCN(C(=O)c1ccc2ccccc2c1)c1nc2cc3c(cc2s1)OCCO3	49.9*	3.7	-9.0	0.4	2.0
O=C(C[C@@H]1C[C@@H]2c3cc(NS(=O)(=O)c4ccc(F)cc4)ccc3O[C@@H]2[C@H](CO)O1)NCCc1ccccc1	-0.2	·	57.7*	-2.4	0.0
CC(=O)c1ccc(NC(=O)C2(c3ccccc3)CC2(Cl)Cl)cc1 (stereo unspecified)	32.8*	4.2	-3.6	2.3	-2.7
SMILES	AF4-AF9 inh	PDI turbidity	DENV2 CPE	ERp5 block	ERAP1 inh
CC(C)C[C@@H](CN1CCCC1CN1C(=S)NC[C@@H]1Cc1ccc(O)cc1)N1C[C@H](Cc2ccc(O)cc2)N(CC2CCCCCC2)C1=S (stereo partly specified)	9.8	-1.4	41.0*	0.9	·
C[C@H](CO)N1C[C@H](C)[C@H](CN(C)S(=O)(=O)c2ccc(Cl)cc2)Oc2c(NS(=O)(=O)c3cn(C)cn3)cccc2C1=O	0.7	·	-4.3	-3.0	-1.4
CN1c2ccc(Br)cc2[C@@H]2[C@@H](CCN2C(=O)C2CCCCC2)[C@@H]1CO	0.9	·	67.1*	0.4	0.4
C/C=C/c1ccc([C@@H]2[C@H](CO)N3C(=O)CN(S(=O)(=O)c4cccc(F)c4)C[C@@H]23)cc1	-2.0	·	16.9	1.2	0.2
O=S(=O)(O)c1ccc(O)c2cc(Nc3ccccc3)ccc12	3.7	6.2	-4.5	8.2	4.3
COc1cccc(=O)c2c(C)oc(C)c12	·	-7.2	·	·	·
C[C@@H]1CN([C@@H](C)CO)C(=O)c2cc(NC(=O)Nc3ccc(F)cc3)ccc2O[C@@H]1CN(C)C	-3.2	·	5.4	1.9	-0.5
Cc1nn(Cc2ccc(Cl)cc2)c(C)c1NC(=O)Cn1nc([N+](=O)[O-])c(Cl)c1C	·	-8.0	·	·	·
O=C(CSc1cn[nH]n1)Nc1cccc(C(=O)O)c1	0.4	1.0	2.1	24.7	32.4*
CN1CCN(C(=O)C[C@H]2C[C@H]3c4cc(NC(=O)Nc5ccccc5)ccc4O[C@H]3[C@@H](CO)O2)CC1	·	·	3.5	·	·
CCN(Cc1nc2cc(Cl)ccc2c(=O)[nH]1)C(=O)c1nn(C)c(=O)c2ccccc12	-0.4	-1.4	-1.4	-3.7	62.7*
Oc1[nH]c2ccccc2c1N=Nc1nc(Nc2ccccc2)nc(N2CCOCC2)n1	1.7	-6.7	-6.6	-1.3	70.2*
Cc1cccc(OCCCN2CCC(C(O)(c3ccccc3)c3ccccc3)CC2)c1	·	·	34.5*	13.0	-6.4
O=C(NC(=S)N1CCN(c2ccc(F)cc2)CC1)c1cccs1	4.9	2.5	-2.6	-6.7	2.6
C[C@H](NC(=O)C[C@@H]1CC[C@H]2[C@@H](COC[C@H](O)CN2C(=O)Nc2ccccc2)O1)c1ccccc1	-3.1	·	30.5*	1.9	1.5
O=C([C@@H]1[C@@H](CO)[C@@H]2Cn3c(ccc(C4=CCCC4)c3=O)[C@H]1N2)N1CCCCC1	-2.3	·	-3.5	2.7	0.1
